Screening results deposited in PubChem by National Center for Advancing Translational Sciences (NCATS).
Pf Dd2 inh = qHTS Primary assay for Inhibitors of Plasmodium falciparum Dd2 growth in vitro; P. falciparum Dd2 growth, SYBR Green, 72 h; Potency, µM (doses to about 28.9 µM), inactives show at the top dose activity, negative = inhibition, usual class: inhibitors; 120,000 tested, 4.3% active; active means well fitted inhibition curve with a large enough effect;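 further: plate controls were DMSO vehicle for no effect and reference drug for full effect; nearly all actives have a fitted effect of over 65% in size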
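Readout: SYBR Green fluorescence, 485 nm excitation, 535 nm emission, after ~16 h lysis at 37C. Before that, Dd2-infected red cells (2.5% hematocrit) grew 72 h with compound, 29 uM top final concentration.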
The depositor's hits bear a star; i = inactive; ! = a repeat was not active; [ ] = dose if it differs, or a comment. Many of the other results were omitted from the sample, so hits are more common in it than they were. Potency means the concentration at half of the fitted maximal effect.

SMILES	Pf Dd2 inh
Cn1cccc1C(=O)N1CCCN(Cc2ccncc2)C(c2ccccc2)CC(=O)NCC1 (stereo unspecified)	2.5µM*
CC(C)N1CC2CCC(C1)N2Cc1cccc(-c2ccsc2)c1	11µM*
N#Cc1ccc(C(=O)Nc2ccc([C@@H](O)[C@H]3COCC(=O)N3Cc3ccc(F)cc3)cc2)cc1	10µM*
CC(C)(O)CCc1cccc(C(=O)N(Cc2ccc3c(c2)OCO3)C2CC2)c1	9%
COc1ccc(-c2cc(=O)oc3c4c(ccc23)OCN(Cc2ccccc2)C4)cc1	0.89µM*
COc1ccc(-c2cc(C(=O)N3CCOCC3)c3c(C4CCCN4)nn(C)c3n2)cc1 (stereo unspecified)	-26%
COc1cccc(CC(=O)N2CCC([C@@H]3CNC[C@H]3CO)CC2)c1	25%
O=C(CC1N=C2c3ccccc3N=C(SCC(=O)Nc3ccccc3F)N2C1=O)NCc1cccs1 (stereo unspecified)	4µM*
COc1ccc(CN2CCOC[C@H]2c2ncc(-c3ccc(S(C)(=O)=O)cc3)[nH]2)cc1	i
CCn1c2c(c(=O)n1-c1ccccc1)CCN(C(=O)c1scnc1C)C2	29%[44.1 µM]
Cc1ccc(C(=O)NC2CCN(c3ccc(F)cc3)C2=O)s1 (stereo unspecified)	-18%
O=C(NCCCc1ccccc1)C1CN(Cc2ccccc2)C(=O)N1 (stereo unspecified)	7%[44.1 µM]
O=C(CCc1c[nH]c2ccccc12)N1[C@H]2CC[C@@H]1c1cnc(-c3ccc(F)cc3)nc1C2	i
Cc1ccc(OCCSc2nc3ccc(NC(=O)c4ccc(F)cc4)cc3s2)cc1	21%
COc1ccc(CCNC(=O)c2c(Nc3ccccc3C)sc(C(=O)c3ccccc3)c2N)cc1OC	i
CC(=O)C1=C(c2cccc([N+](=O)[O-])c2)N(C(C)=O)n2c(nnc2-c2ccc(C)cc2)S1	15%
Cc1oc2c(c1C(=O)N1CCCC1)CN(Cc1cccc(F)c1)CC2	-21%
COc1cc(OC)cc(C(=O)N2CCC3(CC2)N=C(c2ccccc2)NO3)c1	15%
CCOC(=O)c1ccc(N2CC3=C(C2=O)C(c2ccc(OC)cc2)NC(=O)N3C)cc1 (stereo unspecified)	44%
Cc1cccn2c(Nc3ccc4c(c3)OCCO4)c(-c3ccc(Br)o3)nc12	8.9µM*
Cc1ccc(-n2ncc(C(=O)NCCCN3CCN(C)CC3)c2C2CCN(C(=O)OC(C)(C)C)CC2)c(C)c1	i
O=C(Cc1ccc(F)cc1)Nc1ccc2ncnc(N3CCCCC3)c2c1	-6%
Cc1noc(-c2ccc3c(c2)OCO3)c1C(=O)NCc1ccccc1	5%
Cn1nnnc1SCCCNCc1cccc(OCc2ccc(F)cc2)c1	5.6µM*
O=C(NC1CCCC1)N1CCC2(C1)C(=O)N(CCc1ccccc1)c1ccccc12 (stereo unspecified)	7.9µM*!
SMILES	Pf Dd2 inh
O=C1NCc2ccccc2CC12CCN(Cc1ccc(Oc3ccccc3)cc1)C2 (stereo unspecified)	11µM*
COc1ccc(CNC(=O)c2ccc(CN3C(=O)NC4(CCOCC4)C3=O)cc2)cc1	24%
CN(C)c1ccc(-c2ccnc(N[C@H]3CO[C@H]4[C@@H]3OC[C@H]4OC(=O)NCc3ccccc3)n2)cc1	i
Cc1ccc(N2CCN(c3cc(C)nc4c(-c5ccc(Cl)cc5)c(C)nn34)CC2C)cc1 (stereo unspecified)	i
COC(=O)c1ccccc1NC(=O)CSc1n[nH]c(C)n1	53%
COc1ccc(-c2nc(C(C)C)nc3c2CCN(C(=O)C2CC2)CC3)cc1	i
Cc1ccc(CNC(=O)c2ccc3c(c2)c(C)c(C)n3Cc2ccccc2)o1	-29%
COc1ccc(CN2CCC(CO)(CN3CCCC3)CC2)cc1C	i
COc1cccc(-c2nc3cc4c(cc3cc2CN2CCOCC2)OCO4)c1OC	-30%
CCc1ccccc1NC(=O)NCC1CCOCC1	1%
Cc1cc(C)n(CCC(=O)NCC2CCN(c3cc(-c4ccccc4)[nH]n3)CC2)n1	11µM*
CC(C)(CC(=O)O)CC(=O)N1Cc2[nH]cnc2C[C@H]1c1nc(Cc2ccccc2)no1	6%[44.1 µM]
NCCc1ccc(CN2C[C@@H]3CC[C@H](C2)N(Cc2ccccc2)C3)cc1	11µM*
Cc1ccccc1NC(=O)c1ccc(F)c(S(=O)(=O)N2CCN(c3ccccc3F)CC2)c1	22%
Cc1nn(-c2ccc(F)cc2)c(Oc2ccc(F)cc2F)c1CCC(=O)N(C)C(C)C	-11%
Cc1noc(C)c1[S+](=O)([O-])N1CCC(N2Cc3ccccc3C2=O)CC1	-20%
O=C(NC1CC1)c1cc2n(n1)CCCN(C(=O)c1ccccc1-c1ccccc1)C2	-15%
COCCC(=O)N1CCC2(CC1)CC(N(Cc1ccccc1)C1CC1)CCO2 (stereo unspecified)	i
Cc1ccc(NC(=O)N2CCN(c3nnnn3-c3cccc(C(C)C)c3)CC2)cc1F	11µM*
Cn1cc(S(=O)(=O)c2ccccc2)c(=O)c2cc(F)c(N3CCOCC3)cc21	-7%
COc1cc(CNCCc2ccc(Cl)cc2)ccc1OCC(O)CN1CCOCC1 (stereo unspecified)	11µM*
O=C(CN1C(=O)NC2(CCOCC2)C1=O)Nc1cc(F)cc(F)c1	45%
CCOc1ccccc1CNc1ccc2cc(S(=O)(=O)N3CCC(C)CC3)ccc2n1	-21%
CCNC(=O)N1CCCC1c1noc(COc2ccc(F)cc2)n1 (stereo unspecified)	-8%
CCOc1cc(-c2noc(-c3ncn4c3COC(c3ccc(OC)cc3)C4)n2)ccc1OC (stereo unspecified)	2.5µM*
SMILES	Pf Dd2 inh
CN1CCC(C(=O)N2Cc3ccccc3CC3(CCN(C)C3)C2)CC1 (stereo unspecified)	14%
Cc1cnc(C(=O)N[C@@H]2CCC[C@@H]2C(=O)NCc2ccc(F)cc2)cn1	10%
Cc1cc2nc(CO[C@H]3CN(C4CCN(C)CC4)C[C@H]3F)[nH]c2cc1C	-20%[44.1 µM]
Cc1ccc(C#N)c(N2CC[C@@H](c3ccc4c(c3)OCO4)[C@H](O)C2)n1	5%
COCCOC(=O)C1=C(C)N=C2SC=C(CC(=O)NCCc3ccccc3)N2C1c1ccccc1 (stereo unspecified)	-19%
O=C(NCCN1CCCCC1)C1(CCO)CC12CCOCC2 (stereo unspecified)	16%
Cc1noc(C)c1CC(=O)NCCc1noc(-c2ccccc2)n1	-7%
COCCNC(=O)[C@@H]1C[C@H](Oc2ccccc2)CN1C(=O)CCc1c(C)nn(C)c1C	25%
Fc1cccc(Cc2noc(-c3nc(-c4ccc5c(c4)OCO5)no3)n2)c1	-4%
CCOCC(=O)N1CCC2(CC1)NCCc1c2[nH]c2ccccc12	i
